From PubChem BioAssay AID720650 (Broad Institute, 2013)
Calls of active or inactive are those of the source. No rule for the calls is given here.

Experiment: C difficile toxins, biochemical counterscreen, UDPG substrate absence, confirmatory dose response (AID 720650)
Details: series mostly up to 19.5 µM

Row | Compound | AC50
1 | N#CCCN(C(=O)COC(=O)c1cc(=O)c2ccccc2o1)c1ccccc1 | inactive
2 | COc1ccc(NS(=O)(=O)c2cc(N=Nc3c(O)[nH]c(=O)[nH]c3=O)ccc2Cl)cc1 | inactive
3 | COc1ccc2nccc(/C=C/c3ccnc4ccc(OC)cc34)c2c1 | inactive
4 | C/C(CCc1ccccc1)=N\NC(=O)C1C2CCCCC21 (centres undefined) | inactive
5 | COc1ccc(NC(=O)C2CC(=O)N(c3ccccc3F)C2)cc1S(=O)(=O)N1CCCCC1 (centres undefined) | inactive
6 | NC(=O)Nc1ccc(Nc2ccccc2)cc1 | > 39 µM (inactive)
7 | CCN1CCN(C(=O)C2=CC(c3ccc(OC)cc3)=NS(=O)(=O)N2C)CC1 | inactive
8 | S=c1nc(-c2ccc(Cl)cc2)[nH][nH]1 | 3.22 µM (active)
9 | Cc1nc(SCC(=O)N2CCNC2=O)c(C#N)c(C)c1C | inactive
10 | CCCC(=O)Nc1ccc2c(c1)OC[C@H](C)N(CC1CCCC1)C[C@H](C)[C@@H](OC)CN(C)C2=O | inactive
11 | O=C(c1ccc(N2CCOCC2)c([N+](=O)[O-])c1)N1CCN(c2ccccc2F)CC1 | > 39 µM (inactive)
12 | CCCNC(=O)C[C@H]1CC[C@@H]2[C@H](COc3ccc(NC(=O)c4ccc(Cl)cc4)cc3C(=O)N2C)O1 | > 39 µM (inactive)
13 | COCC#Cc1ccc2c(c1)O[C@@H](CN(C)C(=O)CC1CC1)[C@H](C)CN([C@@H](C)CO)S2(=O)=O | inactive
14 | CCOc1cc(/C=N/n2cnnc2)ccc1O | inactive
15 | COc1cc(C=NNC(=O)c2ccccc2-n2cccc2)ccc1O | inactive
16 | COc1ccc(-c2nc(N)ncc2-c2ccccc2OC)c(O)c1 | inactive
17 | O=C(Nc1ccc(N2CCOCC2)c(Cl)c1)c1ccc(F)cc1 | inactive
18 | Cc1ccc(C)c2sc(NC(=O)c3ccc(N4C(=O)CCC4=O)cc3)nc12 | inactive
19 | CC(N)C(=O)NC(C(=O)N1CCCC1C(=O)NC(c1ccccc1)c1ccccc1)C(C)C (centres undefined) | inactive
20 | CC(=O)N1CCN(c2ccc(S(C)(=O)=O)cc2[N+](=O)[O-])CC1 | inactive

Row | Compound | AC50
21 | CNC(=O)C1Cc2c(-c3ccccc3Oc3ccccc3)ccnc2O1 (centres undefined) | > 39 µM (inactive)
22 | O=C(CCNC(=O)c1ccccc1Cl)N/N=C\c1ccc(O)cc1 | 15.8 µM (active)
23 | CC(C)Sc1nnc(NC(=O)c2ccco2)s1 | inactive
24 | Oc1ccc(Cc2ccc(Cl)cc2)c(O)c1 | > 39 µM (inactive)
25 | Cc1cc(C)nc(NC(N)=NCCc2ccccc2)n1 | > 39 µM (inactive)
26 | Cc1ccc(N/N=C/c2c(O)n(-c3ccccc3)c(=O)[nH]c2=O)cc1 | 0.875 µM (active)
27 | COc1ccc(Cl)cc1NC(=O)CN(C)C(=O)c1cc2c(s1)CCCC2 | inactive
28 | CCC(=O)Nc1ccc2c(c1)OC[C@@H](C)N(C(=O)NC(C)C)C[C@H](C)[C@H](OC)CN(C)C2=O | inactive
29 | Oc1ccc(-c2cn3ccccc3n2)cc1 | 4.42 µM (active)
30 | Nc1nc(Cl)cc(NCCc2ccc(O)cc2)n1 | 21.8 µM (active)
31 | Nc1ncnc2[nH]c(=S)[nH]c12 | > 39 µM (inactive)
32 | O=C(Nc1ccc(O)cc1)c1ccc2c(c1)C(=O)N(Cc1ccco1)C2=O | 9.58 µM (active)
33 | COc1cc(/C=C/C(=O)c2ccc([N+](=O)[O-])o2)ccc1O | inactive
34 | O=C(Nc1ccc(O)cc1)C1CCCN1S(=O)(=O)c1ccc(F)cc1 (centres undefined) | 10.9 µM (active)
35 | O=c1[nH]nc(-c2ccc(F)cc2)cc1Cc1ccccc1 | inactive
36 | C[C@H](CO)N1C[C@H](C)[C@H](CN(C)Cc2ccc(Oc3ccccc3)cc2)Oc2cc(-c3ccncc3)ccc2S1(=O)=O | inactive
37 | CNC(=O)C[C@H]1CC[C@@H]2[C@@H](COc3ccc(NC(=O)c4cccc(OC)c4)cc3C(=O)N2C)O1 | inactive
38 | O=C(NC(=S)NCc1ccccc1)c1cccnc1 | inactive
39 | Fc1ccc(/C=C\c2nccc3c2[nH]c2ccccc23)cc1 | inactive
